# Compounds with a hit are over-represented: about 4.6% of the library has one in this group of screens.
# SKKanGAS inh: SKKanGAS growth inhibition | AID 1662 | actives 1.3% (n = 300,000) | S. pyogenes SKKanGAS, kanamycin growth, BacTiter-Glo, 6 h | inhibition, % at 7.5 µM;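 active means mean replicate score, as percent of positive control median, at least 50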;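 further: strain carries kanamycin resistance gene driven by streptokinase promoter and grows in 40 µg/ml kanamycin; loss of luminescence reflects streptokinase promoter inhibition or plain growth inhibition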
# tim10-1 inh: inhibits growth of tim10-1 mutant yeast; S. cerevisiae tim10-1 ts strain growth, BacTiter-Glo, 24 h; inhibition, % at 20 µM; actives 2.2% (n = 330,000); AID 463190;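 active means inhibition of at least 40%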;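 further: mutant grown at 25 °C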
# tim23-1 inh: tim23-1 yeast growth inhibition. S. cerevisiae tim23-1 growth, BacTiter-Glo luminescence, 24 h. inhibition, % at 20 µM. actives 1.3% (n = 330,000). AID 463212;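 active means growth inhibition of the mutant yeast at or above 50%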;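 further: temperature-sensitive mutant grown at 25 °C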
# NLRP3 yeast inh: inhibitors of NALP3 inflammasome in yeast; inhibition, % at 10 µM; Yeast reconstituted NLRP3/ASC/caspase-1, beta-gal luminescence, 24 h; AID 2825; actives 0.39% (n = 330,000);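 active means inhibition of 50% or more; inactive means inhibition below 50%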
# PfHsp90 set2: inhibits growth of yeast expressing Plasmodium falciparum Hsp90. S. cerevisiae expressing PfHsp90, BacTiter-Glo ATP, 48 h; yeast lacking PDR1 and PDR3 efflux regulators. inhibition, % at 9.4 µM. actives 0.32% (n = 310,000). AID 504621;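 active means every replicate shows inhibition above about 80%, whatever the replicate mean, limit read from the data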
# TIM10 inh: growth inhibitors of TIM10 yeast strain; AID 463195; actives 1.4% (n = 330,000); S. cerevisiae TIM10 strain growth, BacTiter-Glo luminescence, 24 h; inhibition, % at 10 µM;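 active means inhibition of 40% or more at the single tested concentration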;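 further: wild-type TIM10 isogenic control strain grown at permissive 25 °C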
# tim10-1 confirm: confirmation of tim10-1 mutant yeast growth inhibitors | shares compounds with tim10-1 inh | S. cerevisiae tim10-1 ts strain growth, BacTiter-Glo, 24 h | inhibition, % at 20 µM | actives 56% (n = 7,400);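 active means inhibition of yeast growth at or above a set limit in either of two repeat tests at 20 µM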;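 further: tim10-1 mutant grown at permissive 25 °C to find synthetic lethal compounds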
# TIM10 conf: confirmation of TIM10 yeast growth inhibitors; shares compounds with TIM10 inh; S. cerevisiae tim10 strain growth, BacTiter-Glo luminescence, 24 h; inhibition, % at 10 µM; actives 63% (n = 4,600); AID 463215;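 active means inhibition of yeast growth at or above a set limit in either of two replicates at 10 µM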; further: this counterscreen used the strain with wild-type TIM10
# tim23-1 conf: tim23-1 yeast growth inhibition, confirmed. actives 83% (n = 4,400). inhibition, % at 20 µM. shares compounds with tim23-1 inh. S. cerevisiae tim23-1 growth, BacTiter-Glo luminescence, 24 h;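 active means inhibition above about 39% in either of two replicate wells at 20 µM, limit read from the data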;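 further: temperature-sensitive tim23-1 mutant grown at 25 °C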
# A number is an active result; n = inactive; x = not tested or not shown.
SMILES,SKKanGAS inh,tim10-1 inh,tim23-1 inh,NLRP3 yeast inh,PfHsp90 set2,TIM10 inh,tim10-1 confirm,TIM10 conf,tim23-1 conf
FC(F)(F)c1cccc(NC(=S)NNC(=S)Nc2cccc(C(F)(F)F)c2)c1,100.8,46.9,n,n,x,54.3,n,53.7,x
CCOc1ccc2nc(NC(=O)CSc3ccc(Cl)cc3)sc2c1,n,n,n,n,n,n,x,x,x
C/C(=N\NC(=S)NC(C)C)c1ccc2c(c1)OCCO2,n,42.6,n,n,n,41.2,n,n,x
CCNC(=S)N(CCc1c(C)[nH]c2ccccc12)Cc1cccnc1,n,n,n,n,n,n,x,x,x
O=S(=O)(c1cccc(COc2ccc(Cl)cc2Cl)c1)N1CCOCC1,n,n,n,n,n,n,x,x,x
CCOc1cc(N2CCOCC2)c(OCC)cc1NC(=O)c1c(-c2ccccc2Cl)noc1C,n,n,n,n,x,n,x,x,x
CN(CC(=O)OCC(=O)NCc1ccccc1)S(=O)(=O)c1ccc(Cl)cc1,n,n,n,n,n,n,x,x,x
CCOC(=O)C1=C(Cc2ccc(Cl)cc2)C(=O)c2ccccc2C1=O,n,64,67,n,105,57,67,58,63
CCOC(=O)/C(=C\c1ccc(Cl)cc1)c1nc2sc(C)c(C)c2c(=O)[nH]1,n,48,72,n,n,44,49,n,61
COc1ccc(C(=O)N2CCN(C(C)=O)CC2)cc1S(=O)(=O)N1CCOCC1,n,n,n,n,n,n,x,x,x
COc1ccc([C@@H](C)NC(=O)c2ccc3oc(C(C)C)nc3c2)cc1,n,n,n,n,n,n,x,x,x
O=C(OCC(=O)c1ccc[nH]1)c1cncc(Br)c1,x,n,n,n,n,n,x,x,x
CC(=O)Nc1ccc(N2CCCCC2)c(C(=O)Nc2cccc(C)c2)c1,n,43,54,n,n,n,57,x,50
COc1ccc2nc(NC(=O)c3ccoc3C)sc2c1,66,58,55,n,n,47,59,32,61
O=C(NC(=S)Nc1cccc(Cl)c1Cl)C1CC1,n,43,51,n,n,41,n,n,n
Cc1cc(C(=O)OCC(=O)N(C)c2ccccc2)ccc1[N+](=O)[O-],n,n,n,n,x,n,x,x,x
Cc1ccc(NC(=O)c2cc(C(C)(C)C)nn2Cc2ccccc2)cc1,n,n,n,n,n,n,x,x,x
COc1ccc(/C=C2\SC(N3CCc4ccccc4C3)=NC2=O)cc1,n,55,65,n,n,53,50,n,52
Cc1ccc2nc(N3CCN(C=O)CC3)nc(-c3ccccc3)c2c1,n,43,60,n,n,n,n,x,42
Cc1ccc(C(=O)OCC(=O)N(C)c2ccccc2)cc1C,n,41,53,n,n,n,38,x,n
CC(=O)Cc1nsc(NC(=O)c2ccc(-c3ccccc3Cl)o2)n1,n,48,51,n,n,n,43,x,51
Cc1c(C(=O)C(=O)N2CCN(C)CC2)c2ccccc2n1C,n,n,n,n,n,n,x,x,x
C/C(=N\Nc1ccc([N+](=O)[O-])cc1)c1ccc(O)cc1,n,44,70,n,n,n,n,x,55
COC(=O)c1ccccc1NC(=O)CCS(=O)(=O)c1ccc(Br)s1,n,44,55,n,x,n,44,x,47
CC(Cc1cccnc1)NC(=O)c1cc(COc2ccc(F)cc2Cl)on1 (stereo not given),n,n,n,n,n,n,x,x,x
CCSc1nc2ccccc2n1C(=O)/C=C/c1ccc(OC)c(OC)c1,n,58,51,n,n,n,44,x,54
O=C(Nc1cc(Cl)ccc1Cl)N1CCN(C(=O)Nc2cc(Cl)ccc2Cl)CC1,x,x,x,x,n,x,x,x,x
CC(=O)N/N=C/c1c(C)[nH]n(-c2ccccc2)c1=O,n,n,n,n,n,n,x,x,x

# Source: PubChem
